Among all 350,000 compounds or so, about 31,000 (8.9%) were called active. Roughly 15% stayed inconclusive and do not appear here. The sample holds actives, similar compounds and a random draw of the others, so the mix is not that of the screen. The call rests on the fitted dose curve; in most records, active means well fitted inhibition curve with a large enough effect; inconclusive means small, poorly fitted or top-dose-only effect; inactive means no such curve, though single readings can be large or run the other way.
These molecules were tested against Histone-lysine N-methyltransferase EHMT2 (Homo sapiens) (UniProt Q96KQ7) (assay: qHTS Assay for Inhibitors of Histone Lysine Methyltransferase G9a). Conditions: G9a H3K9 monomethylation, AlphaScreen, 2 h; series mostly up to 59 µM; activity, negative = inhibition: at the top concentration.
Histone-lysine N-methyltransferase EHMT2 (Homo sapiens), sequence (Q96KQ7 913-1193 limits assumed): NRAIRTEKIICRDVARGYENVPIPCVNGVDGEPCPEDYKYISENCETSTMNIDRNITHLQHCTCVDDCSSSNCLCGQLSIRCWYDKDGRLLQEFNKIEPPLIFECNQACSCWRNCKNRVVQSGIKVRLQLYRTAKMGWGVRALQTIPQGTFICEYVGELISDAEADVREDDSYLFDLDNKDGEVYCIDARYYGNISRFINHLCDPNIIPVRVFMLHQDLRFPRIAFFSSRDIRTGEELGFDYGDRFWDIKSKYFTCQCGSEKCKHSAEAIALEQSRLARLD
Procedure, shortened: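 Step 1: enzyme (final 20 nM) with compound, 15 min RT. Step 2: substrate peptide 500 nM and SAM 20 uM, 2 h RT. Step 3: anti-H3K9me1 antibody and AlphaScreen beads, 10 min, then plate read.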
Further: nearly all actives have a fitted effect of over 75% in size.
On the % scale 0 is the no-effect control and ±100 the full control effect; potency means the concentration at half of the fitted maximal effect.

| Structure (SMILES) | activity, negative = inhibition | Potency |
| --- | --- | --- |
| COc1ccccc1NC(=O)CCC(=O)OC(C)C(=O)c1ccccc1 (stereo not given) | -6.17% [at 102 µM] (inactive) |  |
| CSc1ccccc1OCc1cc(C(=O)N(C)CCc2c(C)n[nH]c2C)no1 | 43.1% [at 0.0925 µM] (inactive) |  |
| CCOc1ccc2nc(N(CCCN(C)C)C(=O)c3ccc(C(=O)c4ccccc4)cc3)sc2c1 |  | 44.7 µM (active) |
| Cc1ccc(CNC(=O)C2(C(F)(F)F)C/C(=C\Cc3ccccc3)CCCO2)o1 (stereo not given) |  | 28.2 µM (active) |
| COc1cccc(NC(=O)C2C(c3ccccc3)C2(Cl)Cl)c1 (stereo not given) | 0.796% [at 0.501 µM] (inactive) |  |
| Cc1cccc(C)c1NC(=O)CN(C)C(=O)CCC(=O)c1ccccc1 | 11.7% [at 2.33 µM] (inactive) |  |
| CCOC(=O)C1=C(C)NC(SC)=NC1c1ccccc1 (stereo not given) |  | 2 µM (active) |
| CCOc1ccccc1C(=O)NCC(c1ccc(N(C)C)cc1)N1CCCC1 (stereo not given) | 2.29% [at 12.7 µM] (inactive) |  |
| Cc1cc(NC(=O)Cn2nc(C(F)(F)F)c3c2CCCC3)no1 | 2.94% (inactive) |  |
| COc1ccc(CNC(=O)CNC(=O)c2sc3ccccc3c2Cl)cc1OC | -4.28% [at 102 µM] (inactive) |  |
| CC(C)OCCCn1c(SCC(=O)c2ccccc2)nc2c(sc3ccccc32)c1=O | -2.03% (inactive) |  |
| Cc1cc2c(cc3c(SCc4nc(-c5ccccc5)oc4C)nnc(C)n32)o1 | -6.19% (inactive) |  |
| O=C(Nc1cccc(-c2nc3ccccc3o2)c1)c1cccc(Br)c1 | -4.65% (inactive) |  |
| O=C(/C=C/c1ccccc1[N+](=O)[O-])NCC1CCCO1 (stereo not given) | -4.67% (inactive) |  |
| COc1ccc(S(=O)(=O)Nc2c(C)n(C)n(-c3ccccc3)c2=O)cc1 | -5.42% (inactive) |  |
| O=C(CSc1ccc(-c2ccc(-n3cccn3)cc2)nn1)Nc1ccc([N+](=O)[O-])cc1 |  | 15.8 µM (active) |
| CCOc1ccccc1NC(=O)CSc1ncc(S(=O)(=O)c2ccc(C(C)(C)C)cc2)c(=O)[nH]1 | 3.14% (inactive) |  |
| CCOc1ccc(/C=N/NC(=O)CSc2ccccn2)cc1O | 6.98% [at 102 µM] (inactive) |  |
| O=C(NNC(=O)c1cccnc1)Nc1ccccc1 | -81.4% [at 2.33 µM] (inactive) |  |
| COCCNc1ncnc2c1c(-c1ccccc1)cn2-c1ccc(C)c(Cl)c1 | 2.41% (inactive) |  |
| CCOc1ccc(N(CC)C(=O)c2noc3c2COc2ccc(C)cc2-3)cc1 | 10.9% (inactive) |  |
| O=C(O)c1ccc(N/N=C/c2ccc3ncccc3c2)cc1 |  | 10 µM (active) |
| Cc1ccc(S(=O)(=O)Nc2nc3ccccc3s2)cc1[N+](=O)[O-] | -3.63% [at 102 µM] (inactive) |  |
| Cn1cccc1Cc1nnc(SCC(=O)NCCc2ccccc2)n1-c1ccc(F)cc1 |  | 56.2 µM (active) |
| COc1cccc(CNS(=O)(=O)c2ccc3c(c2)CC(C)N3C(C)=O)c1 (stereo not given) | 3.98% [at 102 µM] (inactive) |  |

| Structure (SMILES) | activity, negative = inhibition | Potency |
| --- | --- | --- |
| COc1ccc(Nc2ncc(C(=O)Nc3cc(C)ccc3OC)c3ccccc23)cc1 | -0.322% (inactive) |  |
| CCOCCCNC(=O)c1c(NC(=O)Cc2coc3c(C)c(C)ccc23)sc2c1CCC2 | -3.27% (inactive) |  |
| Cc1cc(C)c2sc(NC(=O)c3ccc(S(=O)(=O)N4CCCC4)cc3)nc2c1 | 7.98% (inactive) |  |
| Cc1cc(OCC(=O)Nc2ncn[nH]2)c(C)c(C)c1Br | 78.8% (inactive) |  |
| COc1ccc(C(CC(=O)Nc2ccc(C)cc2)NC(=O)C(F)(F)F)cc1 (stereo not given) |  | 79.4 µM (active) |
| CCOC(=O)c1c(C)[nH]c(C)c1S(=O)(=O)N1CCC(C(=O)Nc2ccc(C)c(Cl)c2)CC1 | -2.96% (inactive) |  |
| O=C(CNS(=O)(=O)c1ccc2ccccc2c1)Nc1ccc(F)c(F)c1F | 2.41% [at 12.7 µM] (inactive) |  |
| O=C(NCc1ccccc1Cl)c1ccc2c(=O)n(CC3CCCO3)c(=S)[nH]c2c1 (stereo not given) | 56.4% [at 102 µM] (inactive) |  |
| COc1ccccc1CN1CCN(Cc2cc(OC)c(OC)cc2OC)CC1 |  | 8.91 µM (active) |
| COc1ccccc1/C=C/C(=O)NC(=S)N1CCOCC1 | 7.72% [at 102 µM] (inactive) |  |
| O=C(CSc1nc(=O)n(Cc2cccnc2)c2c1CCC2)Nc1ccc(F)cc1F | 11.7% (inactive) |  |
| C/C(=N\NC(=O)c1ccccc1F)c1ccccn1 | 36.1% [at 102 µM] (inactive) |  |
| COc1cc(C(=S)NCc2ccccc2)cc(Br)c1O |  | 2.51 µM (active) |
| O=C(NCc1ccccc1)C(=O)NCC(c1ccco1)S(=O)(=O)c1ccc(Cl)cc1 (stereo not given) | -6.14% (inactive) |  |
| O=[N+]([O-])c1c(NCCO)cc(Sc2nc3ccccc3s2)c2nonc12 |  | 3.55 µM (active) |
| COc1cccc(CNC(=O)CCc2nc(-c3ccc(C)cc3)no2)c1 | 20.6% (inactive) |  |
| N=C1/C(=C/c2cccn2-c2cccc([N+](=O)[O-])c2)C(=O)N=C2SC=CN12 | 29.7% [at 102 µM] (inactive) |  |
| Cc1ccc2nc(S(=O)(=O)O)[nH]c2c1 |  | 89.1 µM (active) |
| O=C(COc1ccc(Cl)cc1)NC(=S)Nc1ccccc1N1CCOCC1 | 1.64% [at 102 µM] (inactive) |  |
| CC1CC(C)CN(C/C=C/c2ccccc2[N+](=O)[O-])C1 (stereo not given) |  | 50.1 µM (active) |
| COc1ccc(F)cc1S(=O)(=O)Nc1ccc2c(c1)OCO2 | 26.9% (inactive) |  |
| N#C/C(=C/c1ccc(N2CCCCC2)o1)C(=O)NCCc1c[nH]c2ccccc12 |  | 31.6 µM (active) |
| CCc1ccccc1NC(=O)c1ccc(F)c(S(=O)(=O)NC2CCCCCC2)c1 | -9.97% (inactive) |  |
| COc1ccc(CCNC(=O)CN(C)S(=O)(=O)c2ccc3nc(C)sc3c2)cc1OC | -2.8% [at 102 µM] (inactive) |  |
| CSc1ccccc1-c1nnc(NC(=O)c2ccc3c(c2)OCCO3)o1 | 64.6% (inactive) |  |

| Structure (SMILES) | activity, negative = inhibition | Potency |
| --- | --- | --- |
| CCC(C)Nc1oc(-c2ccc(COc3ccc(Cl)cc3)o2)nc1C#N (stereo not given) | -37.3% (inactive) |  |
| COc1ccccc1CNC(=O)C(=O)NCC(c1cccs1)S(=O)(=O)c1cccs1 (stereo not given) | 11.3% (inactive) |  |
| Cn1cc(Cl)c(C(=O)NNC(=S)Nc2cccc(Cl)c2)n1 |  | 15.8 µM (active) |
| Cc1cc(NC(=O)c2cccc(N3C(=O)CCC3=O)c2)no1 | 12.5% [at 102 µM] (inactive) |  |
| CCN(CC)c1ccc2oc(=O)c(C)nc2c1 |  | 11.2 µM (active) |
| O=C(N/N=C\c1ccc(Br)cc1)c1ccc(Cn2cccn2)o1 | 12.6% (inactive) |  |
| CCc1ccc(OCC2c3cc(OC)c(OC)cc3CCN2C(C)=O)cc1 (stereo not given) | -15.8% [at 102 µM] (inactive) |  |
| CC(=O)Nc1ccc(S(=O)(=O)N2CCn3cccc3C2C)cc1 (stereo not given) | -104% [at 12.7 µM] (inactive) |  |
| C[C@H](NC(=O)c1ccccc1Cl)C(=O)OCC(=O)N1CCN(c2ccccc2)CC1 | -0.744% [at 12.7 µM] (inactive) |  |
| COc1ccc(NC(=O)COCc2cc(-c3ccco3)on2)cc1 | -6.26% (inactive) |  |
| CCCCN=C1C([N+](=O)[O-])=CC=C2C1=NC1(CCCCC1)N2O |  | 11.2 µM (active) |
| Cc1ccc(C(=O)N2CCN(C(=O)N3CCOCC3)CC2)cc1 | -4.57% (inactive) |  |
| Cc1oc2c(c1C(=O)Nc1ccc(F)c(F)c1)C1=NCCN1C=N2 | 6.48% (inactive) |  |
| CCc1nnc(NC(=O)C2CC(=O)N(c3ccc4c(c3)OCCO4)C2)s1 (stereo not given) |  | 10 µM (active) |
| Cc1ccc(N2C(=O)C3C(c4ccccc4)(C2=O)C3(c2ccccc2)c2ccccc2)cc1 (stereo not given) | 28.9% [at 12.7 µM] (inactive) |  |
| CCOC(=O)C1=C(CN2CCc3ccccc32)NC(=O)NC1c1cccc([N+](=O)[O-])c1 (stereo not given) |  | 39.8 µM (active) |
| CCCN1CCN(CCCNC(=O)c2cnn(-c3ccc(C)cc3)c2-n2cccc2)CC1 | -11.1% (inactive) |  |
| COc1cc(NC(=O)N2CCOCC2)cc(OC)c1 | 7.85% [at 102 µM] (inactive) |  |
| COc1ccc(/C=C2/C(=O)OCc3cc(OC)c(OC)cc32)c(OC)c1 | 20.5% (inactive) |  |
| O=S(=O)(NCc1ccc(Cl)cc1Cl)c1cccs1 | 14.7% [at 0.501 µM] (inactive) |  |
| COc1cc(OC)c(NC(=O)c2cc(S(=O)(=O)N3CCCC3)cn2C)cc1Cl | -6.04% (inactive) |  |
| Cc1ccsc1C(=O)OCC(=O)Nc1cccc(F)c1 | 19.6% [at 12.7 µM] (inactive) |  |
| COc1ccc(Cc2nc3ccc(C(=O)NCc4ccccc4Cl)cc3o2)cc1 | 1.3% (inactive) |  |
| O=C(Cc1ccc([N+](=O)[O-])cc1)Nc1ccc(C(=O)N2CCOCC2)cc1 | -23% [at 102 µM] (inactive) |  |
| CC(C)CNC(=O)COC(=O)/C=C/c1ccccc1[N+](=O)[O-] | 6.78% (inactive) |  |

| Structure (SMILES) | activity, negative = inhibition | Potency |
| --- | --- | --- |
| Cc1ccc(-n2ncc3c2CCCC3NC(=O)c2cnccn2)cc1C (stereo not given) | -6.28% [at 0.501 µM] (inactive) |  |
| CC1(C)Cc2ccccc2-c2[nH]c(=S)[nH]c(=O)c21 |  | 10 µM (active) |
| Cc1cccc2c1-c1sc(C(=O)Nc3ccc(F)cc3F)cc1CO2 | 28.5% (inactive) |  |
| CN(Cc1cnccn1)C(=O)c1cc(COc2cccc(C(F)(F)F)c2)on1 | 9.71% [at 102 µM] (inactive) |  |
| O=C(NNC(=O)c1cc(S(=O)(=O)N2CCCCC2)ccc1Cl)c1ccccc1O | 36.2% [at 12.7 µM] (inactive) |  |
| Cc1nc2ccc(NC(=S)N3CCC(C)CC3)cc2nc1C |  | 44.7 µM (active) |
| Cc1cc(C)cc(NC(=O)CCCc2nc(-c3ccccc3Cl)no2)c1 | 6.38% (inactive) |  |
| CCC(=O)c1ccc(OCC(=O)Nc2ccc(N3CCCCC3)cc2)cc1 | 13.1% [at 12.7 µM] (inactive) |  |
| COc1ccc(CC2c3cc(OC)c(OC)cc3CC[N+]2(C)CCC(=O)OCCCCCOC(=O)CC[N+]2(C)CCc3cc(OC)c(OC)cc3C2Cc2ccc(OC)c(OC)c2)cc1OC (stereo not given) | 7.6% [at 12.7 µM] (inactive) |  |
| COc1ccc(-n2cnc3cc(NCc4ccco4)ccc32)cc1 |  | 44.7 µM (active) |
| CCN(CC(=O)Nc1ccccc1C(F)(F)F)C(=O)C1CCN(C(=O)Nc2ccccc2)CC1 | 2.62% (inactive) |  |
| CCN(CC)c1nn2c(=O)c(C(=O)NCCc3ccccc3)cnc2s1 | 18.4% (inactive) |  |
| COc1cccc(C2Nc3cccc4cccc(c34)N2)c1 |  | 20 µM (active) |
| O=S(=O)(NCCS(=O)(=O)N1CCN(c2ccccc2)CC1)c1ccc(Cl)cc1 | -10.1% (inactive) |  |
| CC(=O)Oc1cccc(N2C(=O)CC(Nc3ccc(N4CCOCC4)cc3)C2=O)c1 (stereo not given) | -45.5% [at 12.7 µM] (inactive) |  |
| COc1ccc([C@H]2CC(=O)C=C(/C=C/c3ccc(Cl)cc3)C2)cc1 | 9.28% [at 2.33 µM] (inactive) |  |
| O=C(O)CC1S/C(=N\N=C/c2ccccc2O)N(c2ccc(O)cc2)C1=O (stereo not given) | 31.1% (inactive) |  |
| N#C/C(=C/c1ccc(-c2ccccc2[N+](=O)[O-])o1)C(=O)NCCN1CCCCC1 | 16.8% [at 12.7 µM] (inactive) |  |
| Cc1cc(OCCCCOc2ccc(C#N)cc2)ccc1[N+](=O)[O-] | 30.7% [at 12.7 µM] (inactive) |  |
| O=C(COc1coc(CN2CCN(c3ccccc3)CC2)cc1=O)N1CCc2ccccc21 | -26.4% [at 102 µM] (inactive) |  |
| CCOC(=O)c1sc(NC(=O)CSc2ncccn2)c(C#N)c1C | -13.3% [at 12.7 µM] (inactive) |  |
| O=C(NCCC1=CCCCC1)c1ccc(-n2cncn2)cc1 | 3.99% [at 12.7 µM] (inactive) |  |
| COc1ccc(-c2nc(Cn3c(=O)cc(C)c4c(C)nn(-c5ccccc5)c43)c(C)o2)cc1OC | 6.04% (inactive) |  |
| COc1ccc2nc(Nc3nc(-c4cc5ccccc5oc4=O)cs3)sc2c1 | 22.6% (inactive) |  |
| O=C(CCCN1C(=O)/C(=C/c2cccs2)SC1=S)Nc1ccc(O)cc1 | -11.9% [at 102 µM] (inactive) |  |

From PubChem BioAssay AID504332 (National Center for Advancing Translational Sciences (NCATS), 2011)
